Measured values published in PubChem BioAssay.
Unmarked numbers belong to inactive results. The rule behind the calls is not given here.

target: Pantothenate synthetase (Mycobacterium tuberculosis (strain ATCC 25618 / H37Rv)) (UniProt P9WIL5); experiment: Recombinant Mtb pantothenate synthetase (PanC) inhibitors, coupled enzyme, confirmatory (AID 375); details: coupled enzyme assay; at 10 µM, hits give high values;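 note: 0% = full reaction with vehicle and 100% = no enzyme background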
Sequence (P9WIL5 whole entry, looked up): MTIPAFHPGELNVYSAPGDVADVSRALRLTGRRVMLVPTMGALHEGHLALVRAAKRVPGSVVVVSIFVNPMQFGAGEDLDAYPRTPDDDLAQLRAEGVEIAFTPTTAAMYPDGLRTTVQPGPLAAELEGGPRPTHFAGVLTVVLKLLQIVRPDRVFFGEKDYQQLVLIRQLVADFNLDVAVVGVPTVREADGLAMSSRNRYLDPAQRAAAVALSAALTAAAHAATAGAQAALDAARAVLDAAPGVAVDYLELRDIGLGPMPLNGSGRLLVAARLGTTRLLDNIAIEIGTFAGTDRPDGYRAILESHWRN

SMILES | inhibition [%]
CC(OC(=O)c1ccco1)C(=O)NCc1cccs1 (configuration not stated) | 0
COc1cc(S(=O)(=O)N(C)C)ccc1F | 1
Cc1ccc(S(=O)(=O)N2CCC(C(=O)N[C@@H](Cc3ccccc3)C(=O)O)CC2)cc1 | 0
O=C1C2C3C=CC(C3=C3CCCCC3)C2C(=O)N1c1ccccc1 (configuration not stated) | 0
O=C(COc1nnnc2ccccc12)N1CCCc2ccccc21 | 0
COC(=O)Cn1c(=O)c2c(nc(Br)n2CC(=O)OC)n(C)c1=O | 0
COc1ccc(NC(=O)C2CCCCN2S(=O)(=O)c2ccc(F)cc2)cc1 (configuration not stated) | 0
COc1ccccc1Cn1c(-c2ccco2)nc2nc3ccccc3nc21 | 0
Cn1c([N+](=O)[O-])cnc1COC(N)=O | 0
COc1ccc(S(=O)(=O)Nc2ccccc2SC)cc1C | 0
Cc1ccc(O)c(C(CC(=O)N2CCCC2)c2ccccc2)c1 (configuration not stated) | 0
O=C(Nc1ccccc1)c1cnc2n(c1=O)CCS2 | 0
Cc1ccc(O)c(C(=O)c2cc(C#N)c(=O)n(CC3CCCO3)c2)c1 (configuration not stated) | 8
CCCC1CCC(C(=O)Nn2c(C)nc3ccccc3c2=O)CC1 (configuration not stated) | 8
Cc1cc(=O)n2[nH]c(COc3ccccc3)nc2n1 | 6
O=C(Nc1cccnc1)c1ccc2c(c1)C(=O)N(Cc1cccnc1)C2=O | 0
CCOC(=O)c1c(C)n(C)c2ccc(OC)c(NC(=O)CCN3CCSCC3)c12 | 2
O=C(NCc1cccs1)c1cc2c(s1)-c1ccccc1OC2 | 0
NS(=O)(=O)c1cc2c(cc1Cl)NC=NS2(=O)=O | 3
COc1ccc(NC(=O)C23CCC(C)(C(=O)C2)C3(C)C)cc1 (configuration not stated) | 0
Cc1cc2ccccc2n1CCNC(=O)c1ccc(S(=O)(=O)N2CCOCC2)cc1 | 4
CCCC(=O)N(Cc1cc2ccccc2[nH]c1=O)c1ccccc1OC | 2
